Source: PubChem BioAssay (several laboratories)
An excerpt weighted towards active compounds, which were near 1.8% of everything screened.
MRP reversal: compounds reversing MRP-mediated drug resistance; AID 602; actives 0.04% (n = 85,000); H69AR cells + 2 uM doxorubicin, CellTiter-Glo, 72 h; differential viability (reversal), % at 10 µM;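 active = viability drop by adding the cancer drug above about 55%, with treated viability meeting a 40% cutoff, limit read from the data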;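 also: viability without doxorubicin minus viability with 2 µM doxorubicin for each compound; larger differential means the compound sensitizes cells more to doxorubicin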
S1P2 antag: antagonists of human S1P2 receptor; O95136; cell-based S1P2 antagonist assay, inhibition at 5 uM; inhibition, % at 5 µM; actives 0.21% (n = 97,000); AID 736; in the data active = inhibition above about 45%;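 also: CRE beta-lactamase reporter cells expressing human S1P2 stimulated with S1P; 0% = agonist at EC80 alone and 100% = agonist plus reference antagonist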
Target sequence (O95136 whole entry, looked up): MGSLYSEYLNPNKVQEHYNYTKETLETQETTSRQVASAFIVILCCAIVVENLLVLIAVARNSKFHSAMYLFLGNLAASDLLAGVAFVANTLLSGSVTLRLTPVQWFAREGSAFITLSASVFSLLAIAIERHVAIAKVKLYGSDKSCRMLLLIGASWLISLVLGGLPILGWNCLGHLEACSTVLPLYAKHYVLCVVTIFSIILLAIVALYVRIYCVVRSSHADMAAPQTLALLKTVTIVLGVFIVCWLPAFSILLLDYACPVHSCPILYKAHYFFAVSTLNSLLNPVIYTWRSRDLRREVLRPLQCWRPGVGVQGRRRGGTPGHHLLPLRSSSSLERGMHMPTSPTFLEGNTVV
MRP1 act: MRP-1 activation; H69AR cells + doxorubicin, viability rescue, CellTiter-Glo; viability increase, % at 10 µM; AID 799; actives 0.61% (n = 140,000);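 active = viability gain under doxorubicin at or above a set limit, the compound median plus 3 SD, cut at about 4.7% in these data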;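 also: MRP-1 overexpressing cells given doxorubicin 25 µM after compound pretreatment; 18-22 h compound pretreatment then 72 h with doxorubicin before readout; 0% = doxorubicin-only wells and 100% = vehicle-treated cells without doxorubicin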
GALR2 agonist: GALR2 (human) receptor agonism; O43603; GALR2-expressing cells, agonist activation read-out; activation, % (concentration not given with the values); actives 0.48% (n = 140,000); AID 803; in the data active = activation above about 5%, passing the limit was not always enough;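 also: 0% = vehicle buffer wells and 100% = reference agonist at full effect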
S1P2 ag: S1P2 (human) receptor agonism | S1P2-expressing cell line, agonist reporter read-out | activation, % at 4.5 µM | actives 0.46% (n = 97,000) | AID 729; in the data active = activation above about 16%;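 also: 0% = vehicle low control and 100% = maximal reference agonist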
GALR2 blocker: GALR2 (human) receptor antagonism; AID 828; GALR2-expressing cells, antagonist mode; inhibition, % at 4 µM; actives 0.39% (n = 140,000); in the data active = inhibition above about 27%;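 also: cells stimulated with galanin 1-16 at roughly its EC80; 0% = agonist challenge control and 100% = basal control without agonist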
The depositor's hits bear a star; nt = no result shown.

SMILES	MRP reversal	S1P2 antag	MRP1 act	GALR2 agonist	S1P2 ag	GALR2 blocker
O=c1cc(-c2ccccc2Cl)oc2cc(O)cc(O)c12	nt	nt	-2	-2	nt	-1
C/C(=N\NC(=O)CCc1c[nH]c2ccccc12)c1cccc([N+](=O)[O-])c1	nt	nt	7.9*	-2	nt	-4
COCCCNC(=O)c1c(N)n(/N=C/c2cccs2)c2nc3ccccc3nc12	-8	nt	0	20*	nt	-12
Cc1c(Cl)cccc1NC(=O)CCC(=O)NNC(=O)c1ccco1	nt	11	-1	-1	-4	2
O=C(NNC(=O)c1ccc([N+](=O)[O-])cc1Cl)c1ccncc1	nt	nt	-1	0	nt	-2
O=C(COC(=O)CNS(=O)(=O)c1cccc(Br)c1)NC(=O)Nc1ccc2c(c1)OCCO2	nt	nt	-2	-2	nt	9
CC(=O)OCC(=O)[C@@]12OC3(CCCC3)O[C@@H]1C[C@H]1[C@@H]3CCC4=CC(=O)C=C[C@]4(C)[C@@]3(F)[C@@H](O)C[C@@]12C	3	nt	-1	3	nt	-20
CN1CCc2c(sc3c2C(=O)NC(c2ccco2)N3)C1 (stereo not given)	-6	2	-2	2	1	-11
O=C(NCc1ccc2c(c1)OCO2)C1CCCN(S(=O)(=O)c2cccnc2)C1 (stereo not given)	-5	8	-1	-1	-5	11
Cc1cc(C)cc(N(CC(=O)N2CCN(Cc3ccccc3)CC2)S(=O)(=O)c2c(C)noc2C)c1	-14	1	-3	-1	-3	2
CS(=O)(=O)NCc1nnc(SCC(=O)NC2CCCCC2)n1-c1ccc(F)cc1	-13	11	0	-1	103*	-6
COc1cc2c(cc1OC)C1=C(C#N)COCN1CC2	nt	-45	-4	-3	16	-7
CC(/C=N/N1CCN(c2ccccn2)CC1)=C\c1ccccc1	nt	nt	5.0*	-2	nt	-4
COc1ccc(-c2cn3c4c(sc3n2)CCCC4)cc1	-14	-30	-2	0	-1	-1
OCc1cn(-c2ccccc2)nc1-c1ccco1	7	-1	1	-1	-5	5
Cc1cccc(-n2c(SCc3cc(=O)n4c(C)cccc4n3)nc3[nH]ncc3c2=O)c1	-13	-30	-1	-2	17*	3
N#Cc1nc(COc2ccc(F)cc2)oc1N1CCCC1	-2	-8	4.8*	0	-3	1
CCC(C)n1c(NC(=O)c2ccccc2)c(C#N)c2nc3ccccc3nc21 (stereo not given)	-7	-77	nt	34*	56*	2
CCOc1cc(C(=O)CSc2nnc(CNc3ccc(Cl)cc3)o2)ccc1NC(=O)CC	-1	47*	-1	7.8*	10	27
O=C1/C(=C/c2cccs2)N=C(c2cccs2)N1Nc1ccccc1	3	-10	2	-2	-2	14
Cc1cc(C(=O)CSCc2nnc3n(CCC(C)C)c(=O)c4ccccc4n23)c(C)n1C	-1	-21	nt	0	-5	7
O=C(NN1C(=O)/C(=C\c2cccnc2)SC1=S)C(c1ccccc1)c1ccccc1	nt	nt	5.5*	-1	nt	2
NS(=O)(=O)c1ccc(N=Nc2c(-c3ccccc3)[nH]n(-c3nc(-c4ccccc4)cs3)c2=O)cc1	nt	nt	5.3*	-1	nt	-4
Cc1cccc(Nc2nc(NCCCN3CCOCC3)nc(N)c2[N+](=O)[O-])c1	nt	nt	-1	1	nt	-32
CCNc1ccc2c(Cl)cc(=O)oc2c1	7	47*	-5	6	-5	16
SMILES	MRP reversal	S1P2 antag	MRP1 act	GALR2 agonist	S1P2 ag	GALR2 blocker
COc1cccc(/C=N/NC(=O)c2nc(-c3ccccc3)cc(-c3ccccc3)n2)c1	nt	47*	-4	-1	-4	-4
O=C(Nc1nc2ccc(F)cc2s1)C1CCCO1 (stereo not given)	12	11	2	-2	-5	-7
C/C(=N/NC(=O)c1ccc2c(c1)OCO2)c1cccc(NC(=O)C(C)(C)C)c1	nt	-12	-3	-1	41*	20
Cc1cccc(OCc2nc(-c3nonc3N)no2)c1C	-18	nt	5.2*	-1	nt	0
CCC(Sc1nccn1C)C(=O)Nc1nnc(C)s1 (stereo not given)	1	-14	7.3*	-3	-7	5
CCCCNC(=S)NNC(=O)c1nn(C)cc1Cl	11	0	-1	0	-7	0
COc1ccc(OC)c(-c2cc(C(=O)Nc3c(C)nn(Cc4ccccc4Cl)c3C)no2)c1	3	-4	5.5*	0	1	0
CC(=O)C1=C(C)Nc2ncnn2C1c1ccc(Cl)cc1 (stereo not given)	8	0	1	-3	1	10
O=C1N=C(c2ccccc2)S/C1=C\c1cccs1	-12	-3	6.7*	-4	-5	2
Cc1nc(SCC(=O)Nc2ccc(F)cc2)c2oc3ccccc3c2n1	-6	-18	-1	-3	-4	13
c1ccc(-c2nc(N3CCNCC3)nc3ccccc23)cc1	-23	-18	-2	8	20*	13
CC(=O)N1CCN=C1SCc1ccc(F)cc1	3	3	4	-2	-2	5
COc1ccc(C2=CC(c3ccc(Cl)cc3)n3cnnc3N2)cc1OC (stereo not given)	10	nt	-2	-2	nt	38*
Cc1ccc(NC(=O)CSc2nnc(C)n2-c2ccccc2)cc1	1	-4	6.8*	0	-5	-8
Cc1ccsc1C(=O)OCC(=O)Nc1sccc1C(N)=O	-14	6	-1	-3	-4	-4
CCOc1ccc2nc(NC(=O)CSc3nc4c(c(=O)n(C)c(=O)n4C)n3C(C)C)sc2c1	-30	nt	0	1	nt	7
CC1C/C(=C/c2cccn2C)C(=O)/C(=C/c2cccn2C)C1 (stereo not given)	8	59*	-5	1	-11	24
COC(=O)Cc1c(C)c2ccc(OC(=O)c3ccco3)cc2oc1=O	-3	2	-1	3	2	-2
CCCCC(C)n1[nH]c(=O)cc1N (stereo not given)	4	-15	1	-3	-3	-4
COc1cccc(NC(=O)C(=O)N/N=C/c2cc(C)n(-c3ccc(Cl)c(Cl)c3)c2C)c1	nt	-13	-3	0	4	-11
CCn1nc(NC(=O)c2ccccn2)c2cc3cccc(C)c3nc21	-12	-33	-1	6	19*	-17
C/C(=N\NC(=O)c1ccncc1)c1cc2ccccc2oc1=O	nt	nt	1	0	nt	5
COCCNC(=O)c1c(N)n(CCCn2ccnc2)c2nc3ccccc3nc12	-7	-5	-5	0	18*	12
COCCn1c(C)cc(/C=C2/NC(=O)N(c3ccc(Cl)cc3)C2=O)c1C	nt	nt	-1	7.1*	nt	-8
O=C(c1ccco1)N1CCN(c2nc(C3CC3)nc3c2nnn3Cc2ccccc2Cl)CC1	-6	-32	7.0*	0	-3	-8
